Data reported in PubChem BioAssay (NCATS).
Inconclusive results are not listed. Unless noted, calls come from the whole dose curve; as a rule, active = well fitted curve in either direction with a large enough effect (not every such curve was filed as active); inconclusive = small, poorly fitted or top-dose-only effect, or another doubt; inactive = flat fitted curve, though single readings scatter.

Tests used:
[1] = AP1 Signaling Pathway (AID 357); conditions: ME-180 AP-1-bla reporter, EGF-induced, beta-lactamase ratio, 5 h; at 17.2 µM (top of the series) unless noted; note: % is set by controls: 0 for no effect and ±100 for the full control effect
Method in brief: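 ME-180 cells with beta-lactamase reporter under AP-1 response element, stimulated with EC50 EGF; compounds tested in titration series, 5 h at 37 °C. CCF4 substrate added 2.5 h at room temperature; 460/530 nm emission ratio gave %activity and AC50.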

[2] = NFAT Signaling Pathway (AID 444); conditions: Jurkat NFAT-bla M1, carbachol, beta-lactamase ratio, 5 h; at 17.2 µM (top of the series) unless noted;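 note: carbachol stimulus at about its EC50 of 1 µM final; % is set by controls: 0 for no effect and ±100 for the full control effect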
Method in brief: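 Jurkat cells carrying an NFAT-driven β-lactamase reporter and co-transfected muscarinic M1 receptor were treated with compound plus carbachol (1 uM final, an EC50 level) for 5 h at 37 °C. CCF4 loading followed for 1 h at RT; 460/530 nm ratio gave %activity.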

[3] = Stat Signaling Pathway (AID 446); conditions: ME-180 (cervical carcinoma) SIE beta-lactamase reporter, IL-6 stimulated, 5 h; at 17.2 µM (top of the series) unless noted;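 note: ME-180 cervical cancer cells given 40 pM IL-6 alongside compound; SIE-controlled beta-lactamase reporter measured as 460/530 nm FRET emission ratio; % is set by controls: 0 for no effect and ±100 for the full control effect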
Method in brief: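 IL-6/STAT signaling read in ME-180 cells via an SIE beta-lactamase reporter. Stimulus was 40 pM IL-6 (its AC50) for 5 hrs, so both activation and inhibition register.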

[4] = target: Glucocorticoid receptor (Homo sapiens) (UniProt P04150); experiment: GR-GFP Redistribution (AID 450;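 active = compounds whose dose series gives a full or clear partial fitted curve of increased nuclear translocation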; note: potency is the fitted concentration of half-maximal effect)
Chain of Glucocorticoid receptor (Homo sapiens) (P04150 whole entry, looked up): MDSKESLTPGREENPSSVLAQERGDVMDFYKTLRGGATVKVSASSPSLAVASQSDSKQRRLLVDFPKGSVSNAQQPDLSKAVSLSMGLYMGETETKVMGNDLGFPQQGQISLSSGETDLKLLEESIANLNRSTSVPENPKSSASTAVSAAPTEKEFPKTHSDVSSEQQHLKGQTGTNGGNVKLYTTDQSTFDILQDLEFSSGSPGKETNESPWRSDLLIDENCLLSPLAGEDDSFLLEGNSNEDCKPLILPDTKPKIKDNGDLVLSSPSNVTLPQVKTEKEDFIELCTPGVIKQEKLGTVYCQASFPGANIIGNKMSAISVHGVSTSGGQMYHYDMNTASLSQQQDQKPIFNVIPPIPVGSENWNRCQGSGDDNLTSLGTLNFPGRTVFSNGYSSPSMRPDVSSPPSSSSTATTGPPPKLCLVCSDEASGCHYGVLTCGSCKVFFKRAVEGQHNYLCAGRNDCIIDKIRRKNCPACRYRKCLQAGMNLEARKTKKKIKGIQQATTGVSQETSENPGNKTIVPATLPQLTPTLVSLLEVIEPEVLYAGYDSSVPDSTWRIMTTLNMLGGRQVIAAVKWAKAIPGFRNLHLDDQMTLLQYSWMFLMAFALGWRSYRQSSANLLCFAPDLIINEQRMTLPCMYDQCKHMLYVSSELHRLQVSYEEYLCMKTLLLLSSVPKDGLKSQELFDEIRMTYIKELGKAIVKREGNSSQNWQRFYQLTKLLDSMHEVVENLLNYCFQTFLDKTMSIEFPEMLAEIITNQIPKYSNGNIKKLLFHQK

COc1ccc(/C(O)=C2/C(=O)C(=O)N(CCCN(C)C)C2c2ccccc2)cc1Cl (stereo not drawn)
inactive: activity change, negative = inhibition [1] 8.68% | activity change, negative = inhibition [2] -3.88% | activity, negative = inhibition [3] 12.1% | Potency [4] > 20.6 µM

COc1ccc(C2C(C#N)=C(N)SC(N)=C2C#N)cc1OC
inactive: activity change, negative = inhibition [1] 5.54% | activity change, negative = inhibition [2] 29.6% | activity, negative = inhibition [3] 3.8% | Potency [4] > 20.6 µM

CCCCC(CCC(=O)Nc1ccc(C(=O)OCC)cc1)C(=O)O (stereo not drawn)
inactive: activity change, negative = inhibition [1] -10.4% | activity change, negative = inhibition [2] 8.16% | activity, negative = inhibition [3] 3.27% | Potency [4] > 20.6 µM

O=C(CNC1=NCCC1)c1ccc2c(c1)OCCO2
inactive: activity change, negative = inhibition [1] 5.51% | activity change, negative = inhibition [2] -10.1% | activity, negative = inhibition [3] -3.23% | Potency [4] > 20.6 µM

CCOC(=O)Oc1ccc2c(c1)C(C)=CC(C)(C)N2C(=O)OCC
inactive: activity change, negative = inhibition [1] 4.5% | activity change, negative = inhibition [2] -5.18% | activity, negative = inhibition [3] 4.48% | Potency [4] > 20.6 µM

COCCOCCOCCC(=O)NC1CC2CCC1(C)C2(C)C (stereo not drawn)
inactive: activity change, negative = inhibition [1] 13.7% | activity change, negative = inhibition [2] 0.73% | activity, negative = inhibition [3] -0.452% | Potency [4] > 20.6 µM

COc1ccc(Cn2c(O)cc(=O)[nH]c2=O)cc1
inactive: activity change, negative = inhibition [1] 27.1% | activity change, negative = inhibition [2] -0.64% | activity, negative = inhibition [3] -3.75% | Potency [4] > 20.6 µM

COc1ccc(NCc2cc3ccccc3[nH]c2=O)cc1
inactive: activity change, negative = inhibition [1] -1.34% | activity change, negative = inhibition [2] -19.9% | activity, negative = inhibition [3] 1.46% | Potency [4] > 20.6 µM

COc1cccc(Cn2c(NCc3ccco3)nc3c2c(=O)n(C)c(=O)n3C)c1
inactive: activity change, negative = inhibition [1] -11% | activity change, negative = inhibition [2] -5% | activity, negative = inhibition [3] -24.4% | Potency [4] > 20.6 µM

O=c1c2c3c(sc2nc2n1CCCS2)CCCC3
inactive: activity change, negative = inhibition [1] -22.8% | activity change, negative = inhibition [2] -17.4% | activity, negative = inhibition [3] 1.96% | Potency [4] > 20.6 µM

COCC(C)Nc1ncnc2c1cnn2-c1ccc(Cl)cc1 (stereo not drawn)
inactive: activity change, negative = inhibition [1] -23.7% | activity change, negative = inhibition [2] -6.38% | activity, negative = inhibition [3] -3.72% | Potency [4] > 20.6 µM

COc1cccc(C(=O)N2CCN(Cc3ccccn3)CC2)c1OC
inactive: activity change, negative = inhibition [1] 2.17% | activity change, negative = inhibition [2] 7.94% | activity, negative = inhibition [3] 7.75% | Potency [4] > 20.6 µM

COCCCn1c2nc3ccccc3nc2c2c(=O)n(CC3CCCO3)cnc21 (stereo not drawn)
inactive: activity change, negative = inhibition [1] 0.107% | activity change, negative = inhibition [2] -12.4% | activity, negative = inhibition [3] -0.209% | Potency [4] > 20.6 µM

CN1CCN(c2nc(C(N)=O)cc(-c3ccccc3)n2)CC1
inactive: activity change, negative = inhibition [1] -1.1% | activity change, negative = inhibition [2] -3.4% | activity, negative = inhibition [3] 20.9% | Potency [4] > 20.6 µM

COc1cc(C)nc(Oc2ccc(=O)n(C)n2)n1
inactive: activity change, negative = inhibition [1] 8.82% | activity change, negative = inhibition [2] -8.27% | activity, negative = inhibition [3] 1.84% | Potency [4] > 20.6 µM

Cc1ccc2cc(CNC(C)C)c(=O)[nH]c2c1
inactive: activity change, negative = inhibition [1] 3.13% | activity change, negative = inhibition [2] -10.3% | activity, negative = inhibition [3] -4.43% | Potency [4] > 20.6 µM

Cn1c(SCC(=O)N2CCOCC2)nnc1-c1ccc(Cl)cc1Cl
inactive: activity change, negative = inhibition [1] -13.7% | activity change, negative = inhibition [2] -5.6% | activity, negative = inhibition [3] 5.04% | Potency [4] > 20.6 µM
